Screening data deposited in PubChem by National Center for Advancing Translational Sciences (NCATS).
RGS4 inhibitor: blocks human RGS4-accelerated GTP hydrolysis. AID 504845. P49798. 0.039% of 390,000 active. Potency, µM (highest dose often 114 µM), without a hit: at the top dose activity change, negative = inhibition, most hits filed as inhibitors. Transcreener GDP fluorescence polarization, RGS4-accelerated GTP hydrolysis; further: on the % scale 0 is the no-effect control and ±100 the full control effect; nearly all actives have a fitted effect of over 75% in size
Target sequence (P49798 whole entry, looked up): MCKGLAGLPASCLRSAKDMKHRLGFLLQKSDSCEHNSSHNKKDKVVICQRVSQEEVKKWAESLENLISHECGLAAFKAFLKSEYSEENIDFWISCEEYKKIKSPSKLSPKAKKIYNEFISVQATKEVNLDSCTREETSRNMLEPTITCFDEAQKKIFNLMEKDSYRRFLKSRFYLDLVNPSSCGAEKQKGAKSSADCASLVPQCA
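MLSMR compounds (23 nl, pin-transferred) preincubated 10 min at room temperature with a 500nM (2x) first reagent, then RGS4 at 900nM (2x) plus Transcreener GDP mix added; fluorescence polarization (620/688 nm) read before and after 90 min at 30 °C.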
KB-3-1 cytotox: KB-3-1 parental cell cytotoxicity | Potency, µM (highest dose often 46.1 µM), usual class: cytotoxic | 1.4% of 400,000 active | KB-3-1 viability, CellTiter-Glo ATP luminescence, 72 h; further: on the % scale 0 is the no-effect control and ±100 the full control effect; nearly all actives have a fitted effect of over 60% in size
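Cytotoxicity in the drug-sensitive parental line KB-3-1 was scored as loss of CellTiter-Glo luminescence following 72 h incubation with compound. Values come from curve fitting of normalized concentration-response data.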
KB-V1 cytotox: KB-V1 MDR subline cytotoxicity | 3.4% of 400,000 active | Potency, µM (series often up to 46.1 µM), usual class: cytotoxic | AID 1347076 | KB-V1 MDR cells viability, CellTiter-Glo, 72 h; further: on the % scale 0 is the no-effect control and ±100 the full control effect; nearly all actives have a fitted effect of over 60% in size
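Cytotoxicity via CellTiter-Glo luminescence after 72 h compound exposure at 37 degrees C. Cells: drug-selected KB-V1 line, DMEM phenol-red free plus 10% FBS. Compounds tested at multiple concentrations; normalized data fitted to concentration-effect curves.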
SW480 rereplic: DNA re-replication induction in SW480 cells; AID 624297; 1.8% of 340,000 active; SW480 DNA re-replication, Hoechst DNA content imaging, 48 h; Potency, µM (doses to about 46.1 µM), for the others: at the highest dose re-replication activation, actives largely listed as activators; further: % of control where 0% means no effect; nearly all actives have a fitted effect of over 55% in size
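SW480 cells exposed to compounds for 48 hr at 37 C, 5% CO2, then Hoechst-stained 40 min. Nuclear DNA content imaged by fluorescence scanning (405 nm excitation, 500-530 nm emission); re-replication scored as increased high-intensity nuclei.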
MCF10A rereplic: DNA re-replication induction in MCF 10a cells | MCF 10A DNA re-replication, Hoechst nuclear intensity, 48 h | Potency, µM (top dose mostly 46.1 µM), without a hit: at the highest dose activity, positive = re-replication, hits mostly activators | 2.9% of 350,000 active | AID 624296; further: % of control where 0% means no effect; nearly all actives have a fitted effect of over 50% in size
TSG101-PTAP inh: blocks PTAP/TSG101 interaction to inhibit HIV-1 budding; Q99816; Fluorescence polarization, FITC-PTAP peptide / Tsg101 binding; Potency, µM (series often up to 115 µM), inactives show at the highest dose activity change, negative = inhibition, usual class: inhibitors; 340,000 tested, under 10 active; active means well fitted inhibition curve with a large enough effect in the main read-out, with a control signal flat, not every such curve was filed as active; inconclusive means small, poorly fitted or top-dose-only effect, or effect the other way, or a change in a side signal; inactive means no such curve, though single readings can be large or run the other way; further: % of control where 0% means no effect
Target sequence (Q99816 whole entry, looked up): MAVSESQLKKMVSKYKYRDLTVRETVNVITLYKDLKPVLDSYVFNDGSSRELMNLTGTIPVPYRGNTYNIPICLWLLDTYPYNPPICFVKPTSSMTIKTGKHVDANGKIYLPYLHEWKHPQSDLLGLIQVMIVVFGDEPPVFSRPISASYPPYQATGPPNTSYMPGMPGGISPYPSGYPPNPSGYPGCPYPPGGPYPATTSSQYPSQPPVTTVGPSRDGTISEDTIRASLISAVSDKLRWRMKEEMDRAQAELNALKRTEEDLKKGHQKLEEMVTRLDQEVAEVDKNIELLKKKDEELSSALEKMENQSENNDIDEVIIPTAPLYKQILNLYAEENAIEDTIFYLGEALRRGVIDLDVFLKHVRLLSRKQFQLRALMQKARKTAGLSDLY
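Fluorescence anisotropy tracks displacement of a FITC-tagged PTAP peptide (50 nM) from the Tsg101 binding domain (10 uM), following a 20 min room-temperature incubation at pH 7.5.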
Numbers without * were called inactive; i = inactive; ? = inconclusive; . = not tested or not shown; ! = a repeat was not active; [ ] = dose if it differs, or a comment. Sampled rows, rich in hits. Any-hit rate of the full collection: about 6.6%. Unless noted, the call rests on the fitted dose curve; in most records, active means well fitted curve in the direction sought with a large enough effect; inconclusive means small, poorly fitted or top-dose-only effect, or another doubt; inactive means no such curve, though single readings can be large; an effect the other way counts as inactive or inconclusive. Potency means the concentration at half of the fitted maximal effect.

SMILES | RGS4 inhibitor | KB-3-1 cytotox | KB-V1 cytotox | SW480 rereplic | MCF10A rereplic | TSG101-PTAP inh
Cc1ccc(-c2nc(C#N)c(NCc3cccc4c3OCO4)o2)cc1 | 13.2% | i | i | ? | 16.4µM* | -5.2%
CS(=O)(=O)N(Cc1ccc(C(=O)NCCSc2ccccn2)cc1)c1ccccc1 | -1.3% | i | 5.8µM* | 2.2% | 10.1% | -3.1%
Cc1ccc(C2c3[nH]c4ccccc4c3CCN2C(=O)CCc2ccccc2)cc1 (configuration not stated) | 19.8% | . | . | . | . | .
CC(C)Cn1c(N)c(C(=O)COC(=O)c2cc(C(F)(F)F)nc3c(C(F)(F)F)cccc23)c(=O)n(C)c1=O | . | . | . | -8.1% | 4.9% | .
Cn1c(/C(C#N)=C/c2ccccc2Br)nc2ccccc21 | 16.6% | . | . | . | . | .
CCOc1ccc(-c2c[n+]3c(n2-c2ccccc2)CCCCC3)cc1 | 16.1% | 5.8µM* | ? | -8.2% | 19.0% | 1.4%
CC(=O)Nc1nc(-c2ccc([N+](=O)[O-])cc2)cs1 | -16.0%[56.9 µM] | i | i | -41.9% | 0.1% | -1.8%
Cc1ccc(N(Cc2ccc(C(=O)NC3CCCCC3)cc2)S(C)(=O)=O)cc1C | 21.8% | i | ? | ? | ? | -12.3%
CCOc1ccc(/C=C/C(=O)c2ccccc2)cc1OC | -27.7% | i | i | ? | ? | 0.4%
CCOC(=O)c1c(C)c(-c2ccccc2)n(CC(=O)Nc2cc(C)ccc2OC)c1C | 18.0% | i | i | . | . | .
Cc1ccc(C(=O)/C=C/c2ccccc2[N+](=O)[O-])cc1 | -36.8% | i | i | ? | 16.4µM* | -0.5%
CCCCn1c(-c2csc(CC)c2)n[nH]c1=S | -34.6% | i | i | -8.1% | 3.2% | -1.2%
CC(=O)Oc1c(-c2ccco2)oc2ccccc2c1=O | 16.1% | i | ? | 16.4µM* | ? | -1.9%
Cc1ccc(C(=O)N/N=C2\CCc3ccccc32)c(C)c1 | 16.5% | i | 23.1µM* | 1.5% | 1.5% | -0.1%
CC1=NN(c2nc(N)nc(/C(C#N)=C/c3ccc([N+](=O)[O-])o3)n2)C(C)(C)C1 | -28.8% | ? | ? | 8.2µM* | 3.26µM* | -1.8%
CNc1nc(-c2ccccc2)c(-c2ccccc2)s1 | -6.7% | . | . | . | . | .
CCOc1ccccc1NC(=O)CC1Nc2cc(C)c(C)cc2NC1=O (configuration not stated) | -9.9% | i | ? | ? | 18.4µM* | -8.2%
CN(CC(=O)Nc1ccccc1Cl)C(=O)CSC(=S)N1CCCC1 | -26.1% | i | i | -88.9% | 0.1% | 0.5%
Cc1ccc(CN2CCC(CNC(=O)Nc3ccc(C)c(C)c3)C2)cc1 (configuration not stated) | -6.8% | i | i | . | . | .
CC(C)CC(=O)OCc1cc(=O)n2nc(C3CCCCC3)sc2n1 | -1.4% | i | i | . | . | .
O=C(c1cc(-c2ccco2)on1)N1CCN(C(c2ccccc2)c2ccccc2)CC1 | -17.1% | i | i | 3.98µM* | ? | -7.4%
Brc1ccc(-c2cn3c(n2)CCc2ccc4cccnc4c2-3)cc1 | -19.8% | i | 16.4µM* | ? | 23.1µM* | -2.4%
Cc1ccc2c(c1)c1ccc3c(c1n2C)C(=O)C=CC3=O | -114.6% | 16.4µM* | i | ? | ? | -4.9%
Cc1nc2sc(C(c3ccccc3)N3CCOCC3)c(O)n2n1 (configuration not stated) | 2.5% | i | i | 16.4µM* | 4.61µM* | -7.0%
O=C(Nc1cccc(C(=O)N2CCN(c3ccc(F)cc3)CC2)c1)c1nsc2ccccc12 | -18.9% | i | i | . | . | .
SMILES | RGS4 inhibitor | KB-3-1 cytotox | KB-V1 cytotox | SW480 rereplic | MCF10A rereplic | TSG101-PTAP inh
CCc1ccc(NC(=O)N2CC(C)Oc3ccc(C)cc32)cc1 (configuration not stated) | 3.0% | . | . | . | . | .
CCOc1ccc(Nc2cc(=O)oc3ccccc23)cc1 | 9.7% | i | 13µM* | -2.6% | -2.8% | 0.8%
CCOC(=O)c1cc(C(C)(C)C)oc1CN | 25.7% | i | i | -0.6% | 2.5% | 1.5%
Nc1nc(Nc2ccccc2)sc1C(=O)c1ccccc1 | 7.5% | ? | ? | ? | ? | -3.1%
CCOC(=O)N1CCN(C(=O)CCCn2c(=S)[nH]c3ccc(Br)cc3c2=O)CC1 | 11.2% | i | 11.6µM* | 1.2% | 13.7% | -10.2%
Cc1csc2nc(COC(=O)c3cccc(NC(=O)COc4ccccc4Cl)c3)cc(=O)n12 | -5.6% | . | . | . | . | .
CCOc1ccccc1NC(=O)c1cnn2c(C(F)F)cc(-c3ccccc3)nc12 | 0.6% | 18.4µM* | i | . | . | .
CN(C)c1cccc(-c2nnc(SCCCC#N)o2)c1 | 29.0% | i | 20.6µM* | -4.8% | 1.8% | -1.8%
CCc1ccc(CNC(=O)CCc2c(C)nn(-c3ccc(N4CCCC4)nn3)c2C)cc1 | 1.0% | . | . | . | . | .
O=C(NC(=C(Cl)Cl)S(=O)(=O)c1ccc(Cl)cc1)c1ccccc1 | -3.5% | i | ? | ? | ? | -0.4%
Cc1ccc(N(Cc2ccc(C(=O)NCCSc3ccccn3)cc2)S(C)(=O)=O)cc1C | 31.2% | i | 20.6µM* | 0.9% | 3.2% | -3.6%
COc1cc(/C=C/C(=O)c2ccc(O)cc2)ccc1OCC#N | -3.2% | 6.51µM* | 18.4µM* | . | ? | 0.5%
COc1ccccc1-c1cc(C(=O)Nc2c(C)n(C)n(-c3ccccc3)c2=O)no1 | 3.9% | i | i | -0.3% | -6.2% | -6.3%
O=C(NCc1ccccc1)c1ccc(CSc2nc3cccnc3n2Cc2cccc(F)c2)cc1 | 14.2% | ? | ? | . | . | .
O=c1c2c(-c3cccs3)csc2ncn1/N=C/c1ccc(OC(F)F)cc1 | 11.3% | i | 14.6µM* | -1.3% | -1.0% | -1.7%
COc1ccccc1C(=O)N1CCN(c2cccc(C(F)(F)F)c2)CC1 | -20.2% | 5.17µM* | 2.91µM* | 23.1µM* | 11.2µM* | -4.2%
CCNc1sc(C(=O)c2cccs2)c(N)c1-c1nc2ccccc2s1 | 24.5% | i | i | 0.82µM* | ? | -0.4%
COc1ccc(OC)c(CNS(=O)(=O)c2ccc3[nH]c4c(c3c2)CCCCC4)c1 | ? | ? | 20.6µM* | . | . | .
